Molecules are shown by their SMILES. Among all 360,000 compounds or so, about 17,000 (4.7%) were called active. Not shown: some 5% with an inconclusive outcome. For the sample, actives were picked, then their nearest neighbours and some compounds at random. A number with no mark means an inactive call. No stated cut-off is given here; in the data, active means activity change below about -50%; inconclusive means mostly about -30% to -49%; inactive means weaker than that.
On the % scale 0 is the no-effect control and ±100 the full control effect.

This test can be described thus: qHTS for Inhibitors of Inflammasome Signaling: IL-1-beta AlphaLISA Primary Screen. The note with it: THP-1 LPS/ATP IL-1B secretion, 16 h; at 57.5 µM, active compounds read low. In outline:
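Secreted IL-1B measured by AlphaLISA bead assay after 16 h compound exposure of THP-1 cells; compounds (final up to 57.5 uM) added 1 h before LPS (250 ng/mL) and ATP (1.25 mM) stimulation; lower signal means less secretion.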
(In general: In qHTS, concentration-response curves come from the screen itself.)
For the compound `CC(=O)COc1ccc2c(-c3ccccc3)cc(=O)oc2c1`, the activity change is -27.2%.
The result for `CCCCN1C(N)=NC[C@@H]1Cc1ccccc1` reads 5.9%; that for `COc1cc(C(=S)N2CCOCC2)cc(OC)c1OC(=O)c1ccc([N+](=O)[O-])cc1[N+](=O)[O-]`, -15.3%; that for `O=C(CN1CCCCCC1)N1c2ccccc2Sc2ccc(C(F)(F)F)cc21`, -60% (active).
The result for `CCCCCC1CCC(c2nnc(SCC(C)=O)o2)CC1` (stereo not given) reads 0.218%; that for `CCn1cc(C(=O)NC2CCCCCC2)c(=O)c2cc(S(=O)(=O)N3CCCCC3)ccc21`, -14.9%; that for `COc1ccc(/C=C(\C#N)C(=O)NCCCn2ccnc2)cc1`, -1.26%.
On to `CC1(c2cccc([N+](=O)[O-])c2)CC(C)(C)N(C(=O)c2ccccc2)c2ccccc21` (stereo not given), for which the activity change is -2.13%.
`C[C@H]1CN([C@@H](C)CO)C(=O)CCCn2cc(nn2)CO[C@@H]1CN(C)S(=O)(=O)c1cccs1`: the activity change was 7.03%.
The figure for `O=C(/C=C/c1ccc(N2CCOCC2)cc1)c1ccccc1` is -239% (active).
The result for `Nc1cc(=O)c2[nH]cnc2[nH]1` reads 17.6%; that for `COCCCNC(=O)CSc1nc2ccc(N3CCOCC3)cc2c(=O)n1CCc1ccccc1`, -8.48%.
Consider `CC(=O)NC(C)(C)C1CC=C(C)/C(=N\O)C1` (stereo not given), for which the activity change was 3.35%.
The figure for `CCCOC1CCCN(C(=O)c2cc(COc3cncc(Cl)c3)on2)C1` (stereo not given) is 0%; for `O=[N+]([O-])c1ccc(N/N=C/c2ccccc2)cc1` it is -59.6% (active).
For `COc1ccc(NC(=O)N(C)C[C@@H]2OCc3cn(nn3)CCCC(=O)N([C@H](C)CO)C[C@H]2C)c(OC)c1`, the activity change was 9.8%.
Regarding `CC1CN(C(=O)CCC(=O)NC2CCN(Cc3ccccc3)CC2)c2ccccc2O1` (stereo not given), the activity change is -3.91%.
Turning to `CCCOc1ccc(-c2c(C(=O)N/N=C/c3ccco3)nnn2-c2nonc2N)cc1`, the activity change is 92.5%.
The result for `Cc1cc(F)ccc1S(=O)(=O)Nc1ccc(C(=O)N(C)Cc2ccco2)cc1` reads -8.26%; that for `C=CCSc1nsc(NC(=O)Nc2cccc(C(C)=O)c2)n1`, -100% (active); that for `O=c1oc(/C=C/c2ccccc2)nc2ccccc12`, -0.257%.
The result for `N=C1c2ccccc2-c2ccccc21` reads 3.3%; that for `Cc1cc(C)cc(C(=O)N2CCN=C2SCc2ccc([N+](=O)[O-])cc2)c1`, 7.28%; that for `CC1(C(=O)NS(=O)(=O)c2ccccc2)CCN1C(=O)c1ccccc1` (stereo not given), 21%.
The result for `COc1ccc(NC(=O)C(C)N2c3cccc4cccc(c34)S2(=O)=O)c(OC)c1` (stereo not given) reads 27.8%.
In the case of `Cc1nn(-c2ccccc2)c(C)c1/C=C/C(=O)OC(C)C(N)=O` (stereo not given), the activity change is 9.76%.
The result for `Cc1cccc(CN2CCN(C3CN(Cc4cn(Cc5ccccc5F)nn4)S(=O)(=O)C3)CC2)c1` (stereo not given) reads 4.26%.
The figure for `COC(=O)[C@@]12C[C@@H](CC(=O)N3CCCCC3)C(=O)N(Cc3ccc4c(c3)OCO4)C1=CCC(C)(C)C2` is -13.6%; for `Cc1ccc(NC(=O)CN(C)Cc2ccc(F)cc2)c([N+](=O)[O-])c1` it is -62.3% (active); for `NS(=O)(=O)c1ccc(CNC(=O)c2cnccn2)cc1` it is 2.67%.
Consider `COC1C(CO)OC(n2cnc3c(=S)nc(N)[nH]c32)C1O` (stereo not given), for which the activity change is 2.88%.
`Cc1cc(NC(=O)CSc2nccn2-c2ccc([N+](=O)[O-])cc2)no1`: the activity change is 45.3%.
The result for `COC(=O)c1ccc2c(=O)n(CCN3CCOCC3)c(SCC(=O)Nc3cccc(OC)c3)nc2c1` reads -19.5%.
The result for `CSc1ncnc2c1ncn2CCCNCc1ccco1` reads 15.8%.
In the case of `CCCCn1c(N)c(N(CCOC)C(=O)CSCC(=O)Nc2cccc(C)c2)c(=O)[nH]c1=O`, the activity change was 9.86%.
The figure for `O=C(NCc1cccc(CNC(=O)Nc2cccc(O)c2)c1)Nc1cccc(O)c1` is -13%; for `Cc1cc(N2CCOCC2)nc2ccc(NC(=S)N3CCN(Cc4ccccc4)CC3)cc12` it is -70.6% (active).
As to `C[C@@H]1CN([C@@H](C)CO)C(=O)CCCn2nncc2CO[C@@H]1CN(C)S(=O)(=O)c1ccc(-c2ccccc2)cc1`, the activity change is -3.91%.
For the compound `Cc1nc(N2CCN(c3ccccn3)CC2)c2c(C)c(C(=O)Nc3ccc(F)cc3)sc2n1`, the activity change was -76.8% (active).
As for `CCOC(=O)C1CCCN(C(=O)/C=C/c2ccc(OC)cc2)C1` (stereo not given), the activity change is -6.92%.
With `OC[C@@H]1CN(Cc2ccc(-c3ccccc3)cc2)C[C@H](n2cnc3c(NC4CCCC4)ncnc32)O1`, the activity change is -3.87%.
The figure for `CN(C)CCNC(=O)c1cccc(-c2cnc3c(NC=O)cc(-c4cccc(C(F)(F)F)c4)cn23)c1` is -107% (active); for `COC(c1ccccc1)(c1ccccc1)C(Oc1nc(C)cc(C)n1)C(=O)O` (stereo not given) it is 17.2%; for `COc1ccc(NC(=O)c2ccco2)cc1NC(=O)c1ccc(C#N)cc1F` it is 52.7%.
The figure for `CCOC(=O)c1nnn(-c2nonc2-n2cccc2)c1CN1CCOCC1` is 9.61%; for `Cc1ccnc(NC(=O)c2ccoc2C)c1` it is -8.69%; for `CN(Cc1ccccc1)C(=O)CSc1nc2ccccc2[nH]1` it is -8.05%.
In the case of `N#Cc1ccc(OCC(=O)NC(=O)NC2CCS(=O)(=O)C2)cc1` (stereo not given), the activity change was -12.4%.
With `Cc1ccc(-c2ccc(C3=CC(=O)CC(C)(C)C3=O)cc2)cc1`, the activity change was -18.9%.
In the case of `O=C(COC(=O)/C=C/c1ccc(OC(F)F)cc1)NC1CCCCC1`, the activity change was 17.5%.
The figure for `Cc1ccc(Nc2nc(N)nc(CN3CCN(Cc4ccccc4)CC3)n2)cc1Cl` is 0%.
The figure for `CC(C)c1cc(Cn2c3ccccc3c(=O)n2C(C)Cn2cc(C3CC3)nn2)on1` (stereo not given) is -6.05%; for `CC1=C/C(=N\OS(=O)(=O)c2ccccc2)C=CC1=O` it is -100% (active).
Turning to `CC1CC(NC(=S)N(C)C)CC(C)(C)C1` (stereo not given), the activity change was 31.1%.
Regarding `COc1ccc(Oc2c(Cl)cnn(-c3ccccc3)c2=O)cc1`, the activity change was -118% (active).
The figure for `CN(N)c1nc(N2CCCC2)nc(N2CCCC2)n1` is 3.61%.
The figure for `CC1(C(=O)NCc2ccc3c(c2)OCO3)CCN1C(=O)Cc1cccs1` (stereo not given) is -5.2%.
The result for `Cc1cc(NC(=O)/C=C/C(=O)N(c2ccccc2C)C(C(=O)NC2CCCC2)c2ccc(F)cc2)no1` (stereo not given) reads -95.1% (active); that for `O=C(CSc1cccc[n+]1[O-])c1ccc(-c2ccccc2)cc1`, 31.4%.
Take `CSCCC(NC(=O)COc1ccccc1)C(=O)OCCOc1ccc(F)cc1` (stereo not given): the activity change was 5.31%.
The figure for `CC(=O)/C(=N\Nc1ccc(Cl)cc1Cl)Sc1cccc2cccnc12` is -103% (active); for `O=C(O)c1ccccc1/C=N/Nc1ccc(S(=O)(=O)Nc2ccc(Cl)cc2)cc1[N+](=O)[O-]` it is 12.8%; for `C=CCOc1ccccc1CNn1c(C)n[nH]c1=S` it is 0.633%.
Regarding `CC1CCN(S(=O)(=O)c2ccc3c(c2)n(C)c(=O)n3C)CC1`, the activity change was -8.4%.
The figure for `Cc1ccc(C(=O)/C=C/c2c(C)nn(-c3ccccc3)c2Cl)cc1` is -95% (active); for `O=C(Nc1cccc2ccccc12)c1[nH]c(-c2ccccc2)c2c1C(=O)N(C1CC1)C2=O` it is -16.9%; for `CC[C@@H]1CC2=C(C(=O)OC(C)(C)O2)[C@@H](CC)O1` it is 22.9%.
The figure for `CCOC(=O)c1cc2ccccc2n1CC(=O)c1ccccc1` is 28.5%; for `c1ccc(-c2cc(N3CCCCC3)c3ccccc3n2)cc1` it is -26.2%; for `COCCCN(C(=S)Nc1c(C)cc(C)cc1C)C(C)c1ccncc1` (stereo not given) it is 0%.
The result for `O=C1N[C@@H](c2ccccc2)COC(=O)[C@H](Cc2ccc(F)cc2)C/C=C\C[C@@H]1CC(=O)N(CCO)Cc1ccccc1` reads -68.1% (active); that for `O=C(N=C1SC2CS(=O)(=O)CC2N1Cc1ccccc1)c1ccccc1` (stereo not given), -24.4%.
`CC(C)=CCc1c(O)c(CC=C(C)C)c2occ(-c3ccc(O)cc3)c(=O)c2c1O`: the activity change was -78.8% (active).
The result for `COc1ccc(CCc2nnc(CCC(=O)NCc3cnn(-c4ccccc4C)c3)o2)cc1` reads 0%.
As to `O=C(NCCc1ccc(F)cc1)c1ccc(S(=O)(=O)N2CCCCC2)cc1`, the activity change was 7.26%.
The figure for `CC(=O)c1c(N2CCOCC2)nc(=S)n(Cc2ccccc2)c1C` is 30.6%; for `CCc1ccc(/C=C2\SC(N3CCOCC3)=NC2=O)cc1` it is -62.4% (active).
The result for `O=C1CC[C@@H](C(=O)N2CSC[C@@H]2C(=O)Nc2ccc(C(F)(F)F)cc2)N1` reads -1.13%; that for `NC(=O)NC(CC(=O)NNC(=O)c1ccccn1)c1ccc(Cl)cc1` (stereo not given), 99.7%.
For the compound `CC1(C(=O)NCc2ccc3c(c2)OCO3)CCN1CCc1ccccc1` (stereo not given), the activity change was 10.6%.
Consider `CCOC(=O)c1nnn(CC(=O)Nc2cccc(F)c2)c1C(=O)OCC`, for which the activity change is -64.5% (active).
The figure for `CCc1nc2ccc(C(=O)N3CCN(S(=O)(=O)CC)CC3)cn2c1N(C=O)CCC(C)C` is 36.3%.
On to `CCC1C/C(=C/c2cccs2)C(=O)/C(=C/c2cccs2)C1` (stereo not given), for which the activity change is -5.91%.
The result for `CC/C(=C(/c1ccccc1)c1ccc(OCC[N+](C)(C)C)cc1)c1ccccc1` reads -61.5% (active); that for `C#CCOCCOCCOCCNc1nc(N2CCN(C(=O)Cn3cc(CCCCN)nn3)CC2)nc(N2CCN(C(=O)[C@H](CCCCN)n3cc(CCC(=O)O)nn3)CC2)n1`, 58.3%; that for `O=S(=O)(N1CCCCC1)N1CCNCC1`, 18.8%.
The figure for `Cc1cc2c(cc1C)N1C(=O)c3cc4ccccc4cc3NC(=O)C1C(=O)N2` (stereo not given) is 0%.
On to `Cc1ccc(S(=O)(=O)N2CCC(C(=O)NCCC3=CCCCC3)CC2)cc1C`, for which the activity change was -2.64%.
The figure for `Cc1ccc([C@H]2C[C@H](O)[C@@H](n3cc(COC(=O)c4ccccc4)nn3)CN2CC2CCCCC2)cc1` is -1.43%; for `CCOC(=O)[C@H]1[C@H]2COc3ccc(Br)cc3[C@@H]2N2C(=O)CN(C)C(=O)[C@@]12C` it is 19.3%.
